Test results reported in PubChem BioAssay AID651956 (Broad Institute, 2012).
Potency and affinity values are given separately. Inconclusive results are not listed. Activity calls are given as the source filed them.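 Rule for the calls: active = in every test run, a fitted half-maximal concentration for signal decrease at or below twice the highest tested concentration; inconclusive = runs disagree, flat 30 to 70% decrease, or poor fit; inactive = the rest.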

assay: miR-122 activators in hepatoma reporter cells, dose response, cell-based, Huh7 psiCHECK-miR122, Renilla luciferase, cherry-picked (AID 651956); conditions: 48 h; series mostly up to 35 µM;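 note: Renilla luciferase from a miR-122 sensor reporter so lower signal means miR-122 activation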

outcome, inactive:
Cc1ccc(-c2ccc3c(c2)O[C@H](CN(C)C(=O)CC2CC2)[C@H](C)CN([C@@H](C)CO)S3(=O)=O)cc1, O=C(N[C@H]1CC[C@H](CCn2cc(C3(O)CCCC3)nn2)O[C@H]1CO)c1ccccc1F, CN1C(=O)c2cc(NC(=O)Nc3ccccc3F)ccc2OC[C@@H]2O[C@H](CC(=O)O)CC[C@@H]21, COc1ccc(NC(=O)N(C)C[C@H]2Oc3cc(C#CCC(C)C)ccc3S(=O)(=O)N([C@@H](C)CO)C[C@H]2C)cc1, C/C=C/c1ccc([C@H]2[C@@H](CO)N(C(C)=O)[C@@H]2CN(C(=O)COC)C(C)C)cc1, Cc1ccc(S(=O)(=O)NCCCNS(C)(=O)=O)cc1, CN(C)CCCNC(=O)C[C@H]1CC[C@H]2[C@H](COc3ccc(NS(C)(=O)=O)cc3C(=O)N2C)O1, CCCNC(=O)N1[C@@H]2CN(C(=O)c3ccccc3)c3ccccc3[C@@H]2[C@@H]1CO, C/C=C/c1ccc([C@@H]2[C@@H](CO)N(S(C)(=O)=O)[C@H]2CN(C)C(=O)CC)cc1, COc1ccc(NC(=O)N(C)C[C@@H]2Oc3cc(C#CCC(C)C)ccc3S(=O)(=O)N([C@@H](C)CO)C[C@@H]2C)cc1, COC(=O)C[C@@H]1CC[C@@H]2[C@@H](COc3ccc(NC(=O)c4cc(F)cc(F)c4)cc3C(=O)N2C)O1, COc1ccc(CNC(=O)C[C@H]2CC[C@H]3[C@H](COc4ccc(NC(=O)C(C)C)cc4C(=O)N3C)O2)cc1
